From PubChem BioAssay (EPA / NIEHS) come the findings set out here.

The source made the active and inactive calls. The calls were made as follows: active = hit-call score of the fitted dose curve at least 0.9, where 1 is the maximum; inactive = score below 0.9.

Read-out in this test: Monokine induced gamma interferon (MIG), CXCL9 (gene 4283)
The experiment in a line: BSK_SAg_MIG: BioMAP Diversity Plus: SAg Assay for Monokine induced gamma interferon (MIG) Biomarker Activity (AID 2283092). The note with it: primary human HUVEC with PBMC; actives raise or lower the signal. As to the method:
BSK_SAg is a cell-based, multiplexed-readout assay that uses umbilical vein endothelium and peripheral blood mononuclear cells, a human vascular primary cell co-culture, with measurements taken at 24 hours after chemical dosing in a 96-well plate.BSK_SAg_MIG is an assay component measured in the BSK_SAg assay. It measures MIG antibody related to regulation of gene expression using ELISA technology.Data from the assay component BSK_SAg_MIG was analyzed into 1 assay endpoint. This assay endpoint, BSK_SAg_MIG, was analyzed with bidirectional fitting relative to DMSO as the negative control and baseline of activity. Using a type of binding reporter, gain or loss-of-signal activity can be used to understand changes in the signaling as they relate to the gene CXCL9. Furthermore, this assay endpoint can be referred to as a primary readout, because this assay has produced multiple assay endpoints where this one serves a signaling function. To generalize the intended target to other relatable targets, this assay endpoint is annotated to the cytokine intended target family, where the subfamily is chemotactic factor.
The levels of cell surface (or secreted, indicated by the prefix "s") biomarker endpoints were measured by ELISA. Overt cytotoxicity to cells in confluent adherent cultures (all systems other than the BT system) was assessed by measuring total protein levels using sulforhodamine B (SRB) staining in parallel cultures at the time of biomarker measurements, indicated as SRB endpoints. For proliferation assays for adherent cell types, individual cell types are cultured at sub-confluence and relative cell numbers quantified by SRB staining at time points optimized for each system (48 h: 3C and CASM3C systems; 72 h: BT and HDF3CGF systems; 96 h: SAg system). SRB was performed by staining cells with 0.1% SRB after fixation with 10% TCA and reading wells at 560 nm.Viability and proliferation of PBMC (T cells) was quantified by Alamar Blue reduction for the SAg and BT systems. For PBMC viability (referred to as PBMC Cytotoxicity within the assay endpoint names), cells were plated (75,000/well in a 96-well plate) and then chemical samples added for 1 h before addition of activators, SEB and TSST-1 (20 ng/mL final concentration each). Cells were incubated for 90 h. Then, Alamar Blue (20 uL/well) (Invitrogen, Cat DAL1100) was added for 6 h, and the plates were read with a fluorescence microplate reader at 546/580 nm (excitation/emission). For PBMC proliferation, cells were plated and activated as above but incubated for only 16 h prior to addition of Alamar Blue. Plates were read after 6 h.
`C[C@H]1C[C@@H]2[C@H]([C@@H](O)C[C@@]3(C)[C@H]2CC[C@]3(O)C(=O)CO)[C@@]2(C)C=CC(=O)C=C12`: the result was inactive.
Regarding `N#Cc1ccc(CC(=NNC(=O)Nc2ccc(OC(F)(F)F)cc2)c2cccc(C(F)(F)F)c2)cc1`, the result was inactive.
Still for that read-out and setting: the entry for `CCn1c2ccccc2c2cc(N)ccc21` is “inactive”; for `BrC1CCC(Br)C(Br)CCC(Br)C(Br)CCC1Br` (stereo not given) it is “inactive”.
As to `NCCNCCN`, the outcome was inactive.
For the compound `CC(C)Oc1ccccc1O`, the outcome was inactive.
Same read-out and setting: the entry for `OC1OC[C@@H](O)[C@H](O)[C@H]1O` (stereo not given in full) is “inactive”; for `O=C(O)c1cn(C2CC2)c2cc(N3CCNCC3)c(F)cc2c1=O` it is “inactive”; for `CCCCCCCCCCCCCCCCCC(=O)OCC(CC)CCCC` (stereo not given) it is “inactive”.
The same measure, in the same setting: the entry for `COC(=O)c1ccc(C)cc1` is “inactive”; for `CCCCC(CC)COC(=O)/C=C\C(=O)OCC(CC)CCCC` (stereo not given) it is “inactive”.
The AC50 is the concentration giving half of the maximal activity seen. `CCCCC/C=C/C=C/C=O`: the AC50 was 35.6 µM (active).
Take `O=C(O)c1ccc([N+](=O)[O-])cc1`: the result was inactive.
With `O=[N+]([O-])c1cc(C(F)(F)F)ccc1Cl`, the result was inactive.
`c1ccc2sc(SN(C3CCCCC3)C3CCCCC3)nc2c1`: the result was inactive.
In the case of `CC1CCC(C(C)CS)CC1S` (stereo not given), the AC50 is 34.6 µM (active).
As for `C=C[Si](OCC)(OCC)OCC`, the result was inactive.
Consider `CC1COc2ccccc2N1C(=O)C(Cl)Cl` (stereo not given), for which the outcome was inactive.
In the case of `C=CCOC(=O)CCC1CCCCC1`, the result was inactive.
Same read-out and setting: the entry for `Cc1ccc(Nc2ccc(O)c3c2C(=O)c2ccccc2C3=O)cc1` is “inactive”.
On the same count and under the same terms, as for `CC(=O)O[C@]1(C(C)=O)CC[C@H]2[C@@H]3C[C@H](C)C4=CC(=O)CC[C@]4(C)[C@H]3CC[C@@]21C`, the entry is “inactive”.
For the compound `O=C1OC2(c3cc(Br)c(O)c(Br)c3Oc3c2cc(Br)c(O)c3Br)c2c(Cl)c(Cl)c(Cl)c(Cl)c21`, the AC50 was 23.1 µM (active).
Turning to `CCCCCCCCCC=O`, the outcome was inactive.
Regarding `CC(=O)/C=C/C1=C(C)CCCC1(C)C`, the outcome was inactive.
Same read-out and setting: as for `CCCCCCCCC=O`, the entry is “inactive”.
Consider `c1ccc2c(c1)c1cccc3ccc4cccc2c4c31`, for which the outcome was inactive.
For `CCC(=O)OCc1ccccc1`, the outcome was inactive.
With `CC(=O)[C@H]1CC[C@H]2[C@@H]3CC=C4C[C@@H](O)CC[C@]4(C)[C@H]3CC[C@]12C`, the outcome was inactive.
The same measure, in the same setting: the entry for `CC(C)(COC(=O)c1ccccc1)COC(=O)c1ccccc1` is “inactive”; for `O=C(O)C[C@H](O)C[C@H](O)/C=C/c1c(C2CC2)nc2ccccc2c1-c1ccc(F)cc1` it is “inactive”.
On to `Nc1cc([N+](=O)[O-])ccc1O`, for which the outcome was inactive.
In the case of `O=P(c1ccccc1)(c1ccccc1)c1ccccc1`, the outcome was inactive.
Same read-out and setting: as for `CN(CCOc1ccc(CC2SC(=O)NC2=O)cc1)c1ccccn1` (stereo not given), the entry is “inactive”; as for `CNC[C@H](O)c1cccc(O)c1`, “inactive”.
Consider `Cc1ccc(O)c(C(C)(C)C)c1`, for which the AC50 is 38.1 µM (active).
As to `CC(=O)Nc1ccccc1O`, the result was inactive.
The same measure, in the same setting: the entry for `COc1cc(C=O)ccc1OC(=O)C(C)C` is “inactive”.
On to `CCc1c(C)cc(N)c(CC)c1N`, for which the result was inactive.
Same read-out and setting: as for `CC(=O)OCCC(C)CC(C)(C)C` (stereo not given), the entry is “inactive”.
Still for that read-out and setting: the entry for `C#C[C@]1(O)CC[C@H]2[C@@H]3CCC4=Cc5oncc5C[C@]4(C)[C@H]3CC[C@@]21C` is “inactive”.
